{
  "source": "paper PMC7819943",
  "about": "“Rice protein-binding microarrays: a tool to detect cis-acting elements near promoter regions in rice”",
  "note": "Whole data set: some 35,000 sequences, median “fluorescence intensity (a.u.)” near 10,000, cut for the highest 2% near 52,000. Only a selection was taken, and the highest values are over-represented in it overall.",
  "data": [
    {"target": "T1, OsWOX13 (Oryza sativa, UniProt Q5QMM3 1-267)", "T1 sequence": "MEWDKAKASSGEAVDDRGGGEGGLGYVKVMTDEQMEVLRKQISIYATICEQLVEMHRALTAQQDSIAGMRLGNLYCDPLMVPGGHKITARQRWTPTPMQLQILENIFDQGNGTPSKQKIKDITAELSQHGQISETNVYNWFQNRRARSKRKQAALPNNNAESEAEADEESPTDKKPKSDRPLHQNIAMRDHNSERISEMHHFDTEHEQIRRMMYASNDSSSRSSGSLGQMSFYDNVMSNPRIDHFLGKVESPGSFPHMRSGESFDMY", "assay": "protein-binding microarray (RPBM); PBS, 2% BSA, 51.3 ng/ul salmon testes DNA, 50 uM zinc acetate, 200 nM TF, 25 C, 1 h; high values mean tight binding", "settings": "protein: recombinant; tags: N-terminal polyhistidine and DsRed monomer fusion (pET32a); label: CyDye5-dUTP incorporated in the synthesized complementary strand; 3' TTTTT single-stranded linker to array surface; dsDNA, one strand shown", "how_it_was_run": "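A custom Agilent array was converted to double-stranded form by primer extension with Cy5-dUTP and blocked with 2% BSA. Protein at 200 nM in PBS with 2% BSA, salmon testes DNA and 50 µM zinc acetate was applied for 1 h at 25 °C, followed by washing. The proteins were polyhistidine–DsRed N-terminal fusions of transcription factors, expressed in E. coli BL21-CodonPlus and Ni–NTA-purified. The binding signal is per-feature fluorescence intensity (arbitrary units) from an Axon 4000B scanner.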", "values": [
      {"sequence": "CTTCTGATAACAACTGATTAGAAACTATGTTAATTTGATGCGGAGTCACCTAGTGCAG", "binding signal": "31100 fluorescence intensity (a.u.)"},
      {"sequence": "AGTTATAATGGAATTAATTATAATTATAGTATAGTTAGATCGGAGTCACCTAGTGCAG", "binding signal": "28600 fluorescence intensity (a.u.)"},
      {"sequence": "CAGGTAATGGATTGATTGCAGGGTTGGGATTTGACCAGGTCGGAGTCACCTAGTGCAG", "binding signal": "51800 fluorescence intensity (a.u.)"},
      {"sequence": "GTTGAGATTAATTGTTCTATACTACTTTCTCTATCTAAAACGGAGTCACCTAGTGCAG", "binding signal": "7990 fluorescence intensity (a.u.)"},
      {"sequence": "GGTTTAAATTTTAAAAGTTTGATCAAATATTATCCTAAACCGGAGTCACCTAGTGCAG", "binding signal": "4900 fluorescence intensity (a.u.)"},
      {"sequence": "TCATGTCATAAATTAAATTATTTGAAATTATTTGGTACAGCGGAGTCACCTAGTGCAG", "binding signal": "13900 fluorescence intensity (a.u.)"},
      {"sequence": "ATGATTGGAGTCAAATTGAACTTGTACTGATGTGGAGGAGCGGAGTCACCTAGTGCAG", "binding signal": "53400 fluorescence intensity (a.u.)"},
      {"sequence": "CTGCTGCTTGATTATTTGGGTTCAACTGGCAAGAACTATGCGGAGTCACCTAGTGCAG", "binding signal": "8890 fluorescence intensity (a.u.)"},
      {"sequence": "TTGTAATGGTGAAATCATGTTCAGTTTATTGTCGTACAAACGGAGTCACCTAGTGCAG", "binding signal": "3710 fluorescence intensity (a.u.)"},
      {"sequence": "GTAATTAATTACTTGATTAACAATTAAATAATAATAGTTACGGAGTCACCTAGTGCAG", "binding signal": "33200 fluorescence intensity (a.u.)"},
      {"sequence": "CATGGACAACAATCATTGCCTGTTACGCGCAAAGTTCTCGCGGAGTCACCTAGTGCAG", "binding signal": "8490 fluorescence intensity (a.u.)"},
      {"sequence": "TGTAATCTATCAAGAATCCATTACTGAGACACAAATGCATCGGAGTCACCTAGTGCAG", "binding signal": "4280 fluorescence intensity (a.u.)"},
      {"sequence": "ATTTAACGTCATTTATAAACATATACTAGATACTAGTAATCGGAGTCACCTAGTGCAG", "binding signal": "3890 fluorescence intensity (a.u.)"},
      {"sequence": "TCCATTAACATTTGCCATTATCGTACTGACTTTCGTACGACGGAGTCACCTAGTGCAG", "binding signal": "3710 fluorescence intensity (a.u.)"},
      {"sequence": "ATGGACTATTAAATTGACTATAAATGATTTGGAGCTAGTACGGAGTCACCTAGTGCAG", "binding signal": "22200 fluorescence intensity (a.u.)"},
      {"sequence": "TCACGATTAATTATATCATCATTTTGTATCCTTTGATTTCCGGAGTCACCTAGTGCAG", "binding signal": "25200 fluorescence intensity (a.u.)"},
      {"sequence": "TTGCACTGATTTTGTAACTTAAGGGATACGTCGTATCCGGCGGAGTCACCTAGTGCAG", "binding signal": "6500 fluorescence intensity (a.u.)"},
      {"sequence": "GAAACGTGATTCAAATGATTATTCAGGTACAATAATCTTACGGAGTCACCTAGTGCAG", "binding signal": "8070 fluorescence intensity (a.u.)"},
      {"sequence": "TCGTATTTATGGCTAATTATTATTTCAGTGGTAGACGATTCGGAGTCACCTAGTGCAG", "binding signal": "6670 fluorescence intensity (a.u.)"},
      {"sequence": "ATGCCTGATTGGAAATCTACTATTACTATTCATGATACCGCGGAGTCACCTAGTGCAG", "binding signal": "58500 fluorescence intensity (a.u.)"},
      {"sequence": "TTTTGCAATGTGATTTGCTGGTTTGGATAGTGGAGAAGTTCGGAGTCACCTAGTGCAG", "binding signal": "3300 fluorescence intensity (a.u.)"},
      {"sequence": "TGTTAAATTATATCTAAGGAAACCGGTTTTGATTTCCTTCCGGAGTCACCTAGTGCAG", "binding signal": "11100 fluorescence intensity (a.u.)"},
      {"sequence": "ATTAATTTGACCAACTTCATTCAACATGTAACATGGTCTCCGGAGTCACCTAGTGCAG", "binding signal": "16600 fluorescence intensity (a.u.)"},
      {"sequence": "ATGCGATTGACTAATTAATTGACTGGGCTTTGGCATTGGGCGGAGTCACCTAGTGCAG", "binding signal": "65500 fluorescence intensity (a.u.)"},
      {"sequence": "CACCATGATTGATTGCTCCATGCACACACATTGAGACACGCGGAGTCACCTAGTGCAG", "binding signal": "59700 fluorescence intensity (a.u.)"},
      {"sequence": "TGTTGACAAAATTAGCTGTTGCAACGCATACAGACTTCAACGGAGTCACCTAGTGCAG", "binding signal": "7410 fluorescence intensity (a.u.)"},
      {"sequence": "CCATTGATTATAATTAAAGACTGTTAGGCAATTGACACAACGGAGTCACCTAGTGCAG", "binding signal": "54000 fluorescence intensity (a.u.)"},
      {"sequence": "TCATGGTGATTGCGGCATGAGAGAGTGAGGGTTCTGCGAGCGGAGTCACCTAGTGCAG", "binding signal": "10300 fluorescence intensity (a.u.)"},
      {"sequence": "CAAATTGGTGGGTGATTGCTAATTTATAACTGTTCGTATTCGGAGTCACCTAGTGCAG", "binding signal": "64100 fluorescence intensity (a.u.)"},
      {"sequence": "GTGCTAATATAATTTAAATAACTAGTTTGACGGACAAATCCGGAGTCACCTAGTGCAG", "binding signal": "10800 fluorescence intensity (a.u.)"},
      {"sequence": "AGTGATTAGTGAAGCAAAGGAAGACGACGAGTGACACGAGCGGAGTCACCTAGTGCAG", "binding signal": "21900 fluorescence intensity (a.u.)"},
      {"sequence": "TGCGAAATTTAGCGTGAGAAATTAAGTGATTGATTGAGAGCGGAGTCACCTAGTGCAG", "binding signal": "26900 fluorescence intensity (a.u.)"},
      {"sequence": "CAATATTCTTTGACAGCTTCGATTGACATCTCACCTTATGCGGAGTCACCTAGTGCAG", "binding signal": "9220 fluorescence intensity (a.u.)"},
      {"sequence": "TGTGTCATGTTCTGATTGGCTGTGGTTGGTTTGATTTTCTCGGAGTCACCTAGTGCAG", "binding signal": "21100 fluorescence intensity (a.u.)"},
      {"sequence": "CATTCATATTGATGTTAATAAATTAATATAGATATATATGCGGAGTCACCTAGTGCAG", "binding signal": "3590 fluorescence intensity (a.u.)"},
      {"sequence": "ACTATTCTATTATGATGATTAGGCTGTTATTGGTTGAAGTCGGAGTCACCTAGTGCAG", "binding signal": "7170 fluorescence intensity (a.u.)"},
      {"sequence": "TGTCCACTGAAATTGATTGGAGATCGATGTGATGGTCAAGCGGAGTCACCTAGTGCAG", "binding signal": "40200 fluorescence intensity (a.u.)"},
      {"sequence": "CACCTGACTGATTGGATTGGTATCGATCCAAGCCTATCAGCGGAGTCACCTAGTGCAG", "binding signal": "57100 fluorescence intensity (a.u.)"},
      {"sequence": "GTTCGTTCGTTCGTTGATTGATTGTGTTGAATTAATTGAGCGGAGTCACCTAGTGCAG", "binding signal": "27600 fluorescence intensity (a.u.)"},
      {"sequence": "CCACCTGTGATTGAAAACAATTACTTTTGAACATGCGCAGCGGAGTCACCTAGTGCAG", "binding signal": "55200 fluorescence intensity (a.u.)"},
      {"sequence": "CCAATTGGAATGCATTGTCTATTTGTTGTCTAGATCTCTCCGGAGTCACCTAGTGCAG", "binding signal": "3760 fluorescence intensity (a.u.)"},
      {"sequence": "CACTAATTGATCAATTGCACAACAAATTGCTTGAATAACGCGGAGTCACCTAGTGCAG", "binding signal": "59900 fluorescence intensity (a.u.)"},
      {"sequence": "TCGATTGACTGCATCTTTTCCTGAAAGTGAACATGCAGTGCGGAGTCACCTAGTGCAG", "binding signal": "32500 fluorescence intensity (a.u.)"},
      {"sequence": "ATAAAATTTAATATTAAATATGCATTTGAACAGCTATAAACGGAGTCACCTAGTGCAG", "binding signal": "6360 fluorescence intensity (a.u.)"},
      {"sequence": "CTATATAAAACTGATTGATTCATATTACTACGACGTTTTACGGAGTCACCTAGTGCAG", "binding signal": "6690 fluorescence intensity (a.u.)"},
      {"sequence": "AAAATAACTAATTGCACAGATTGTGACTAATTTGCGAGACCGGAGTCACCTAGTGCAG", "binding signal": "34900 fluorescence intensity (a.u.)"},
      {"sequence": "CAGAAACTGAAATACCAATTGATTCTTCCAATTCCCTGAACGGAGTCACCTAGTGCAG", "binding signal": "6740 fluorescence intensity (a.u.)"}
    ]}
  ]
}
